MITF primary: blocks human microphthalmia-associated transcription factor. O75030. AlphaScreen MITF homodimerization, bead proximity signal. inhibition, % at 2.6 µM. 650,000 compounds, 0.91% hits. AID 1259374; in the data active = inhibition above about 50%;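 note: 0% = vehicle wells with protein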
Target sequence (O75030 whole entry, looked up): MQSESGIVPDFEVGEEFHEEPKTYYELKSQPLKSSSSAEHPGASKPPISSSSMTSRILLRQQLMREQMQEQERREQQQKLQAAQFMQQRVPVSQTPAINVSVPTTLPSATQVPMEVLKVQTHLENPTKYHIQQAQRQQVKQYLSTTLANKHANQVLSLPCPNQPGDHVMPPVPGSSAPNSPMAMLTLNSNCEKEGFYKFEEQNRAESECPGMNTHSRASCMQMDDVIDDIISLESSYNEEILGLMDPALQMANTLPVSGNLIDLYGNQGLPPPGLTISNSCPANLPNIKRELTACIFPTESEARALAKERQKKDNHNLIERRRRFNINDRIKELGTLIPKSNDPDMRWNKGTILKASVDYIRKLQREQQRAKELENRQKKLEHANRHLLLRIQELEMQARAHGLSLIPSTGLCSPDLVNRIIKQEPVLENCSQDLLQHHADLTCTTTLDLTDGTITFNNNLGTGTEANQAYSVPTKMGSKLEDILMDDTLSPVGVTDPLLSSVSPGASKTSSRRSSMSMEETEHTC
GPR151 activ: human GPR151 activation | Q8TDV0 | 650,000 compounds, 1% hits | activation, % at 11.2 µM | PathHunter beta-arrestin GPR151 cells, luminescence; in the data active = activation above about 4.9%;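 note: 0% = median of compound wells and 100% = cells with positive control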
TEAD-YAP block: TEAD-YAP interaction inhibition; HEK-TIYL cells, TEAD-Gal4/YAP UAS-luciferase luminescence; inhibition, % at 9.12 µM; 640,000 compounds, 1.4% hits; AID 1259422; in the data active = inhibition above about 32%;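 note: 0% = median of test compound wells and 100% = reference inhibitor wells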
FBW7 act: activators of human E3 ligase FBW7; AID 1259310; 650,000 compounds, 0.13% hits; AlphaScreen FBW7–phospho-cyclin E peptide binding, activator screen; normalized activity (activation), % at 26.1 µM; Q969H0; in the data active = normalized activity above about 1.9%;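 note: purified mutant Fbw7 with reduced substrate affinity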
GPR151 conf act: confirmation of human GPR151 activators. shares compounds with GPR151 activ. GPR151 PathHunter beta-arrestin cells, luminescence, 90 min; % of EA-reagent control over plate median. activation, % at 11.2 µM. 6,700 tested, under 10 active;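 active = mean percent activation across replicates above the confirmation screen cutoff of 4.91%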
GPR119 counter: activates human GPR119 in a GPR151 counter-screen | shares compounds with GPR151 activ | GPR119 PathHunter beta-arrestin cells, luminescence, 90 min; 0 = compound-well median, 100 = enzyme-acceptor control | activation, % at 11.2 µM | 6,700 compounds, 0.3% hits | AID 1508611;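 active = mean percent activation in the counterscreen above 29.09%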;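 note: counterscreen on off-target GPR119 to flag nonselective hits from the GPR151 activator screen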
Starred values were filed as active, the others as inactive; / = no result given; ! = not active in a repeat. A selection: hits, their analogues and other compounds. The true share with any hit is near 3.4%.

SMILES | MITF primary | GPR151 activ | TEAD-YAP block | FBW7 act | GPR151 conf act | GPR119 counter
COc1ccc(C(=O)NC2CC2)cc1OC1CCN(Cc2ccc(F)cc2F)CC1 | -10 | 5.6* | -22 | 0 | 0 | 0
O=C(N/N=C\c1c[nH]c2ccccc12)c1ccc(O)cc1 | 1 | 0 | -3 | 0 | / | /
Cc1cccc(NC(=O)CSc2nc3c(c(=O)n2-c2ccc(F)cc2)SCC3)c1 | -13 | 6.5* | 3 | 0 | 0 | -2
COC(=O)c1ccc(Nc2nc(C)c([N+](=O)[O-])c(Nc3ccc(C(=O)OC)cc3)n2)cc1 | 9 | 13* | 3 | 0 | 0 | 5
CCSc1nc2sccn2c(=O)c1C(=O)N(C)c1ccccc1 | 10 | 1 | 5 | -1 | / | /
CC1CCc2nc(NC(=O)c3cc(Cl)sc3Cl)sc2C1 (stereo unspecified) | 2 | -1 | -45 | 0 | / | /
CCSC1=C(C#N)C(c2ccc3c(c2)OCO3)C2=C(CCCC2=O)N1 (stereo unspecified) | 16 | 5.5* | 7 | 0 | 1 | 0
COc1ccc(C2C(C(=O)OCC3CCCO3)=C(C)NC3=C2C(=O)CCC3)cc1O (stereo unspecified) | 7 | 0 | 3 | 0 | / | /
COc1cccc(OCCCOc2cccc3ccc(C)nc23)c1 | 10 | 5.4* | 9 | 0 | 0 | -6
O=C(CCCN1C(=O)S/C(=C/c2ccccc2)C1=O)NCCO | -13 | -1 | -10 | 0 | / | /
CC(=O)Nc1ccnn1C1CCN(Cc2cccc(Oc3ccccc3)c2)CC1 | -17 | 0 | -5 | 0 | / | /
CCNC(=O)N1CCC(Cn2c(COc3ccccc3)nc3ccccc32)CC1 | 3 | 0 | -8 | 0 | / | /
COC1=CC(=O)C[C@@H](C)[C@]12Oc1c(Cl)c(OC)cc(OC)c1C2=O | -7 | 5.4*! | 43*! | 0 | 0 | 2
CC(C)CCC1=NN(C(=O)C(=O)NCCc2ccccc2)C(O)(C(F)(F)F)C1 (stereo unspecified) | 10 | 1 | -8 | 0 | / | /
O=C(Nc1cccc(C(F)(F)F)c1)C1C2CC3OC(=O)C1C3C2 (stereo unspecified) | 1 | 6.3* | -2 | 0 | 1 | 15
CC(=O)NC1(C(F)(F)F)C(=O)Nc2c1c(=O)[nH]c(=O)n2-c1ccccc1 (stereo unspecified) | -6 | -1 | -1 | 0 | / | /
O=C(/C=C/c1ccco1)Nc1ccc(S(=O)(=O)N2CCCCC2)cc1 | -13 | 13* | 5 | 0 | -1 | -8
CSCCC(NC(C)=O)C(=O)Oc1ccc2c3c(c(=O)oc2c1)CCCC3 (stereo unspecified) | 15 | 5.4*! | 4 | 1 | 0 | -4
CCOc1ccc(C2C(C#N)=C(N)Oc3c2c(C)nn3-c2ccccc2)cc1OC (stereo unspecified) | 19 | 6.4* | -8 | 0 | 0 | -5
CCN(CC)c1ccc(C=C2C(=O)OC3(CCCC3)OC2=O)o1 | -4 | 0 | -31 | 0 | / | /
CCNC(=O)C(=O)NCC1CCCN1S(=O)(=O)c1ccccc1 (stereo unspecified) | 23 | 7.2* | 0 | 0 | -1 | 1
CC(C)c1ccc(C(=O)Nc2ccc(N(C)C)cc2)cc1 | 7 | 19* | 7 | 0 | -1 | -11
Cc1ccc(C(=O)N[C@H]2C[C@H]3C(=O)N[C@H](C)C(=O)N3C2)cc1 | 2 | 5.9* | 2 | 0 | 1 | 16
CCOC(=O)c1ccccc1NC(=O)CC(C)CC(=O)O (stereo unspecified) | 5 | 5.9* | -6 | 0 | 1 | 5
CN1CCN(Cc2cnn(-c3ccccc3Cl)c2)CC1CCO (stereo unspecified) | 7 | -1 | -10 | 0 | / | /
O=[N+]([O-])c1ccccc1S(=O)(=O)N1CCN(Cc2cccc(Br)c2)CC1 | 21 | 2 | -4 | 0 | / | /
O=C(NCc1ccc(F)cc1)c1nn2c(C(F)(F)F)cc(-c3ccccc3)nc2c1Br | 2 | 5.9* | 2 | 0 | 0 | -4
CC1(C)CC(=O)C2=C(C1)OC1=C(C(=O)CC(C)(C)C1)C2c1cc(Cl)cc(Cl)c1OCc1ccc(Cl)cc1Cl | -9 | 5.5* | 8 | 0 | 0 | 11
O=C(/C=C(/c1ccc([N+](=O)[O-])cc1)n1cncn1)c1ccc(Cl)cc1Cl | 22 | 2 | -2 | 0 | / | /
C=CCn1c(C)cc(C2=NNC(=Nc3ccccc3)SC2)c1C | 18 | 0 | -43 | 1 | / | /

Source: PubChem BioAssay
